M1 ag: human M1 muscarinic receptor agonists, primary screen, Fluo-8 calcium fluorescence, CHO-K1 cells, HTS; Muscarinic acetylcholine receptor M1 (Homo sapiens), P11229; CHO-K1 hM1, agonist mode; 0% DMSO, 100% acetylcholine EC100; activation, % at 3 µM; 360,000 compounds, 0.33% hits;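 active means activation above the run's mean compound activation plus 3 SD, cut at about 16% in these data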;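 further: peak over basal fluorescence ratio within a 140 s kinetic read after compound addition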
Target sequence (P11229 whole entry, looked up): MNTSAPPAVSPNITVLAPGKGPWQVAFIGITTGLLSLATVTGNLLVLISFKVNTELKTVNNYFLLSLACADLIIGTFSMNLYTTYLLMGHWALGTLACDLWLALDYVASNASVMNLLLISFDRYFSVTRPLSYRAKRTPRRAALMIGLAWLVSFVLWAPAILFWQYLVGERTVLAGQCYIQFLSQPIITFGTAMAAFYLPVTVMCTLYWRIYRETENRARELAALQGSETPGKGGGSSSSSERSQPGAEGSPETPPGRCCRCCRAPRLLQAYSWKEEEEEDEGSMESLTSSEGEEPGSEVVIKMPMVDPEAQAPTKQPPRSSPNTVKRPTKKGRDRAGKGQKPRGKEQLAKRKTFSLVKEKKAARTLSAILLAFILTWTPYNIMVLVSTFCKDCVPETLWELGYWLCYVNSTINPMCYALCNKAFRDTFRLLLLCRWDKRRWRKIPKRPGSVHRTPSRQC
M1 PAM parental: nonselective calcium activators in parental CHO-K1 cells, primary screen, counter-screen for M1 PAM project, cell-based, Fluo-8 calcium fluorescence, full deck, 1536-well; activation, % at 3 µM; ATP EC20; 0% at ATP EC20, 100% at ATP max; AID 602247, 2012; 360,000 compounds, 0.02% hits;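 active means activation above the run cutoff, the mean activation of all test compounds plus 3 SD, cut at about 40% in these data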;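 further: peak over basal fluorescence ratio in a 140 s read after ATP addition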
M1 ag parental: counter-screen for M1 agonists: effect in parental CHO-K1 cells | Fluo-8 calcium fluorescence; scaled to maximal ATP response, vehicle zero | activation, % at 3 µM | 360,000 compounds, 0.48% hits; in the data active means activation above about 15%;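 further: untransfected CHO-K1 host cells lacking M1 receptor as counterscreen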
M1 PAM: human M1 muscarinic receptor positive allosteric modulators, primary screen, CHO-K1 cells, Fluo-8 calcium fluorescence, 1536-well; Muscarinic acetylcholine receptor M1 (Homo sapiens), P11229; CHO-K1 hM1, ACh EC20; 0% = ACh EC20, 100% = maximal ACh; activation, % at 3 µM; 360,000 compounds, 0.088% hits; AID 588819, 2011; in the data active means activation above about 19%, passing the limit was not always enough
CHO-K1 Ca antag: nonselective inhibitor or artifact in parental CHO-K1 cells; ATP-induced calcium, Fluo-8 fluorescence; inhibition, % at 3 µM; 360,000 compounds, 0.6% hits; AID 602250;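 active means inhibition above a per-plate cutoff, the plate's mean sample inhibition plus 3 SD, cut at about 24% in these data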;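 further: 0% = DMSO plus EC80 ATP and 100% = DMSO alone without ATP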
M1 antag: human M1 muscarinic receptor antagonists, primary screen, CHO-K1 cells, Fluo-8 calcium fluorescence, 1536-well | inhibition, % at 3 µM | CHO-K1 hM1, ACh EC80 antagonist | 360,000 compounds, 1.3% hits | AID 588852, 2011;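 active means percent inhibition above its own plate's cutoff, namely the mean of that plate's compound wells plus 3 SD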;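 further: peak over basal fluorescence ratio during 140 s after agonist addition; 0% = ACh EC80 plus DMSO and 100% = DMSO alone without agonist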
* = called active by the depositor. This is a sample that favours compounds with a hit; in the whole collection about 2.3% have one here.

Results for O=c1oc2ccccc2c(Nc2ccc(F)cc2)c1[N+](=O)[O-] ?
M1 ag: 0; M1 PAM parental: 15; M1 ag parental: 19*; M1 PAM: 10; CHO-K1 Ca antag: -9; M1 antag: -17

Results for Cc1cccc(C)c1OCc1nnc(SCC(=O)Nc2nccs2)o1 ?
M1 ag: 0; M1 PAM parental: 11; M1 ag parental: 3; M1 PAM: -17; CHO-K1 Ca antag: -1; M1 antag: 25*

What do the screens show for `COc1ccc(N2CCN(C(=O)c3ccccc3N(C)S(=O)(=O)c3ccc(C)cc3)CC2)cc1`?
M1 ag: -3; M1 PAM parental: -1; M1 ag parental: 1; M1 PAM: -2; CHO-K1 Ca antag: -11; M1 antag: 12

How did CC(C)C[C@@H]1CN=C(N)N1C[C@@H]1CCCN1C[C@H](C)N1C[C@@H](Cc2ccccc2)N(CCCC2CCCC2)C1=N do in these assays?
M1 ag: -10; M1 PAM parental: -2; M1 ag parental: 0; M1 PAM: -31; CHO-K1 Ca antag: -9; M1 antag: 34*

How did COc1ccc(N/N=C(\C#N)C(=N)N2CCCCC2)cc1 do in these assays?
M1 ag: -3; M1 PAM parental: 13; M1 ag parental: 0; M1 PAM: 4; CHO-K1 Ca antag: -3; M1 antag: -9

Results for CCCN1C(=O)/C(=C/c2ccc(N3CCOCC3)cc2)NC1=S ?
M1 ag: 14; M1 PAM parental: 1; M1 ag parental: 24*; M1 PAM: -9; CHO-K1 Ca antag: 15; M1 antag: 26

What do the screens show for `C#CC(CC)(CC)NC(=O)c1cc(S(=O)(=O)N2CCCCC2)ccc1N1CCOCC1`?
M1 ag: -6; M1 PAM parental: 17; M1 ag parental: 0; M1 PAM: 8; CHO-K1 Ca antag: -5; M1 antag: -16

How did Cc1nc2sc(C(c3ccc(Cl)cc3)N3CC(C)OC(C)C3)c(O)n2n1 (stereo not drawn) do in these assays?
M1 ag: 11; M1 PAM parental: 1; M1 ag parental: 0; M1 PAM: 23*; CHO-K1 Ca antag: 20; M1 antag: -20

How did CCCc1cc(=O)oc2cc(OCc3ccc(C(=O)O)cc3)ccc12 do in these assays?
M1 ag: 2; M1 PAM parental: 9; M1 ag parental: 2; M1 PAM: 8; CHO-K1 Ca antag: -1; M1 antag: -13

Results for CC(=O)Nc1ccc(S(=O)(=O)N2CCc3cc4c(cc3C2C)OCCCO4)cc1 (stereo not drawn) ?
M1 ag: -4; M1 PAM parental: 8; M1 ag parental: 2; M1 PAM: -1; CHO-K1 Ca antag: -4; M1 antag: 4

What do the screens show for `CC(=O)Nc1ccc(SCCC2CCCCN2C)cc1` (stereo not drawn)?
M1 ag: -12; M1 PAM parental: -2; M1 ag parental: 0; M1 PAM: -19; CHO-K1 Ca antag: -5; M1 antag: 25*

What do the screens show for `O=C1COc2ccc(C(=O)COc3ccc([N+](=O)[O-])cc3)cc2N1`?
M1 ag: -3; M1 PAM parental: 15; M1 ag parental: 1; M1 PAM: 11; CHO-K1 Ca antag: -7; M1 antag: -15

What do the screens show for `COc1ccc(C2NC(=O)NC(C)=C2C(=O)OC2CCCCC2)cc1OC` (stereo not drawn)?
M1 ag: 1; M1 PAM parental: 8; M1 ag parental: 0; M1 PAM: 4; CHO-K1 Ca antag: 9; M1 antag: -10

What do the screens show for `CCC(Sc1ccc(Cl)cc1)C(=O)Nc1nnc(-c2cccc([N+](=O)[O-])c2)s1` (stereo not drawn)?
M1 ag: 20*; M1 PAM parental: 23; M1 ag parental: 1; M1 PAM: 5; CHO-K1 Ca antag: -3; M1 antag: -9

What do the screens show for `CC1(C2CC2)NC(=O)N(CC(=O)Nc2ccccc2C#N)C1=O` (stereo not drawn)?
M1 ag: -1; M1 PAM parental: 7; M1 ag parental: 10; M1 PAM: 8; CHO-K1 Ca antag: -1; M1 antag: -8

How did O=C(Cc1ccccc1)N1CCN(C(=O)c2ccc([N+](=O)[O-])cc2)CC1 do in these assays?
M1 ag: -10; M1 PAM parental: 6; M1 ag parental: 0; M1 PAM: 3; CHO-K1 Ca antag: -9; M1 antag: -8

What do the screens show for `C=C(C)[C@@H]1CC=C(CN2CCN(Cc3ccccc3)CC2)CC1`?
M1 ag: -11; M1 PAM parental: -12; M1 ag parental: 0; M1 PAM: -31; CHO-K1 Ca antag: 1; M1 antag: 38*

What do the screens show for `Cc1cc(C(=O)CSc2ncnc3ccccc23)c(C)n1C1CC1`?
M1 ag: -1; M1 PAM parental: -1; M1 ag parental: 9; M1 PAM: -7; CHO-K1 Ca antag: -5; M1 antag: 7

Results for COc1cccc(CC2(CO)CCCN(C/C=C/c3ccccc3OC)C2)c1 (stereo not drawn) ?
M1 ag: -12; M1 PAM parental: 3; M1 ag parental: 5; M1 PAM: -20; CHO-K1 Ca antag: 0; M1 antag: 3

What do the screens show for `CCC(Sc1nncn1C)C(=O)Nc1nnc(-c2ccccc2Cl)s1` (stereo not drawn)?
M1 ag: -8; M1 PAM parental: 14; M1 ag parental: 0; M1 PAM: 4; CHO-K1 Ca antag: -6; M1 antag: -12

What do the screens show for `CC(C)N(CCCNC(=O)c1ccc(CS(=O)(=O)c2c(Cl)cccc2Cl)o1)Cc1ccccc1`?
M1 ag: -14; M1 PAM parental: -7; M1 ag parental: 0; M1 PAM: -23; CHO-K1 Ca antag: -12; M1 antag: 13

How did COc1ccc(CCNC(=O)CSc2nc3c(sc(=S)n3-c3ccccc3)c(=O)[nH]2)cc1OC do in these assays?
M1 ag: -4; M1 PAM parental: 7; M1 ag parental: 0; M1 PAM: 2; CHO-K1 Ca antag: 1; M1 antag: -12

How did CCOC(=O)C1CCN(C2=C(NS(=O)(=O)c3ccc(Cl)cc3)C(=O)c3ccccc3C2=O)CC1 do in these assays?
M1 ag: 30*; M1 PAM parental: 11; M1 ag parental: 1; M1 PAM: -14; CHO-K1 Ca antag: -4; M1 antag: 12

Results for COc1cccc(NC(=O)Cc2c(O)c3ccccc3[nH]c2=O)c1 ?
M1 ag: -1; M1 PAM parental: -6; M1 ag parental: 0; M1 PAM: 9; CHO-K1 Ca antag: 25*; M1 antag: -13

What do the screens show for `COc1cccc(CC2(CO)CCN(Cc3cnc(N4CCOCC4)s3)CC2)c1`?
M1 ag: -5; M1 PAM parental: 0; M1 ag parental: 0; M1 PAM: 2; CHO-K1 Ca antag: -6; M1 antag: 0
